Shown are actives, neighbours in structure and some others; about 5% of the full set was active somewhere.
AHR activator – AHR activators, primary screen, cell-based, luminescence, luciferase reporter, human | AHR-responsive luciferase reporter cells | activation, % at 5 µM | 320,000 compounds, 2.5% hits; in the data active = activation above about 47%
SENP8 block-1 – SENP8 protease inhibitors, primary screen, biochemical, luminescence. Sentrin-specific protease 8 (Homo sapiens), Q96LD8. purified SENP8, Z-RLRGG-aminoluciferin cleavage. inhibition, % at 10 µM. 330,000 compounds, 1.2% hits. AID 2540, 2010; in the data active = inhibition above about 50%
Target sequence (Q96LD8 whole entry, looked up): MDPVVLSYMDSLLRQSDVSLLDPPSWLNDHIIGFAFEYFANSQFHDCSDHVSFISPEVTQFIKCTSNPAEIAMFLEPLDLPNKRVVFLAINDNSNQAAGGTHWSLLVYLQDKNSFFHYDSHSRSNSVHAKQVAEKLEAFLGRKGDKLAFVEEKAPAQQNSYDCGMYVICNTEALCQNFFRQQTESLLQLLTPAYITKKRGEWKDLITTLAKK
SENP7 inh – SENP7 protease inhibitors, primary screen, biochemical, luminescence, uHTS; recombinant SENP7, Z-RLRGG-aminoluciferin luminescence, 40 min; inhibition, % at 5 µM; 330,000 compounds, 1.5% hits; AID 434973, 2010;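 active = inhibition above about 50% at the single test dose, limit read from the data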
EBI2 antag – EBI2 receptor antagonists, beta-arrestin recruitment, primary screen, cell-based, luminescence, 7a,25-OHC stimulation, uHTS; 360,000 compounds, 0.81% hits; inhibition, % at 5 µM; 7a,25-OHC stimulated; AID 651636, 2012; G-protein coupled receptor 183 (Homo sapiens), P32249; in the data active = inhibition above about 38%;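 also: enzyme fragment complementation signal reports receptor beta-arrestin coupling in cells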
SENP6 inh – SENP6 protease inhibitors, primary screen, biochemical, luminescence, uHTS | Sentrin-specific protease 6 (Homo sapiens), Q9GZR1 | Recombinant SENP6 catalytic domain, aminoluciferin luminescence | inhibition, % at 10 µM | 330,000 compounds, 1.8% hits | AID 2599, 2010;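 active = inhibition above about 50% at the single tested dose, limit read from the data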
SENP8 block-2 – human SENP8 protease inhibitors, primary screen, biochemical, fluorescence, Nedd8 protein substrate, uHTS. Sentrin-specific protease 8 (Homo sapiens), Q96LD8. recombinant SENP8. inhibition, % at 20 µM. 360,000 compounds, 0.64% hits. AID 602440, 2012; in the data active = inhibition mostly above about 40%, no sharp cut-off; inactive = mostly below about 27%
SENP8 confirm – SENP8 protease inhibitors, retest, confirmation, biochemical, luminescence, single concentration | AID 488912, 2010 | shares compounds with SENP7 inh | 6,200 compounds, 40% hits | Recombinant SENP8, Z-RLRGG-aminoluciferin luminescence, 60 min | inhibition, % at 12.5 µM;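 active = mean inhibition across replicates above about 50%, limit read from the data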
SENP6 conf – SENP6 protease inhibitors, confirmation, biochemical, luminescence, single concentration; 6,200 compounds, 58% hits; inhibition, % at 12.5 µM; recombinant SENP6, Z-RLRGG-aminoluciferin luminescence; shares compounds with SENP7 inh; AID 488915, 2010
SENP7 confirm – SENP7 protease inhibitors, retest, confirmation, biochemical, luminescence, single concentration. shares compounds with SENP7 inh. AID 488917, 2010. 6,200 compounds, 69% hits. recombinant SENP7, Z-RLRGG-aminoluciferin luminescence, 40 min. inhibition, % at 12.5 µM
Casp3 select – caspase-3 protease inhibitors, confirmation, selectivity assay for SENP inhibitor project, biochemical, single concentration | purified caspase-3, Z-DEVD-aminoluciferin luminescence, 60 min | inhibition, % at 12.5 µM | shares compounds with SENP7 inh | 6,200 compounds, 60% hits;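 active = mean inhibition above about 50%, limit read from the data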
Target sequence (P42574 28-227 limits assumed): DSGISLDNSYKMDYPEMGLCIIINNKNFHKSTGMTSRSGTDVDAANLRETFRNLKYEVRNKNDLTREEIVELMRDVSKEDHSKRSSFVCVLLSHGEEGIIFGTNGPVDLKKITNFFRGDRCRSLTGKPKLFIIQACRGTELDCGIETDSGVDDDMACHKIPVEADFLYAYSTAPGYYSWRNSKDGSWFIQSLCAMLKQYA
SENP luc ctr – interferes with luciferase luminescence in SENP counter-screen | 6,200 compounds, 39% hits | Pre-incubated SENP8/Z-RLRGG-aminoluciferin, luciferase luminescence interference | inhibition, % at 12.5 µM | shares compounds with SENP7 inh | AID 488919;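 active = mean inhibition above about 50% when retested at one dose, limit read from the data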
Numbers stand for hits; . = inactive; / = no result given.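 The calls were made as follows, unless noted: active = mean inhibition above about 50% in the one-dose retest (limit read from the data); inactive = the rest.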

SMILES	AHR activator	SENP8 block-1	SENP7 inh	EBI2 antag	SENP6 inh	SENP8 block-2	SENP8 confirm	SENP6 conf	SENP7 confirm	Casp3 select	SENP luc ctr
O=C(NC1=C(NC2CCS(=O)(=O)C2)C(=O)c2ccccc2C1=O)c1ccccc1 (configuration not stated)	.	60	.	.	86	87	.	86	55	93	.
COc1ccc2[nH]c3c(=O)n(Cc4ccc(C(=O)N5CCCC5)cc4)c(=S)[nH]c3c2c1	.	.	.	.	66	.	.	.	.	.	.
COc1cc(OC)cc(C(=O)N2CCCC(Nc3ccc(F)cc3)C2)c1 (configuration not stated)	.	.	.	.	.	.	/	/	/	/	/
O=C(/C=C/c1ccccc1)Nc1cccnc1	.	51	76	.	66	.	.	57	90	84	72
COc1ccc([N+](=O)[O-])cc1NC(=S)NC(C)=O	.	.	.	.	.	.	/	/	/	/	/
O=C(NCCc1ccccc1)C(=O)NCC1CCNCC1	.	.	.	/	.	/	/	/	/	/	/
COCCn1c(C)cc(C(=O)COC(=O)c2n[nH]c3ccccc23)c1C	.	82	86	.	71	.	94	94	100	92	87
COc1ccc(-c2nsc3c(N4CCCC4)ncnc23)cc1	.	.	74	.	52	.	.	.	51	58	.
COc1ccc(OC)c(Nc2nc(-c3sc(C)nc3C)cs2)c1	.	.	.	.	.	.	/	/	/	/	/
NS(=O)(=O)c1ccc(N/N=C/c2ccccn2)c([N+](=O)[O-])c1	.	.	.	.	.	.	/	/	/	/	/
CC(C)Nc1nc(Nc2ccccc2Cl)c2sccc2n1	/	/	/	.	/	.	/	/	/	/	/
C[C@@H]1CN([C@@H](C)CO)C(=O)CCCn2nncc2CO[C@@H]1CN(C)C(=O)Nc1ccccc1C(F)(F)F	/	/	/	.	/	.	/	/	/	/	/
Cc1ccc(NC(=O)NC(=O)CSc2nnc(-c3ccc(Cl)cc3Cl)n2N)c(C)c1	.	.	59	.	63	.	56	56	83	.	72
Cc1ccc(OCCCCN2CCCCC2)cc1	/	.	.	.	.	.	/	/	/	/	/
O=C(COc1ccccc1)NCC(c1ccco1)N1CCN(c2ccccc2)CC1 (configuration not stated)	.	.	.	.	.	.	/	/	/	/	/
O=S(=O)(O)c1ccc(N=Nc2ccccc2)cc1	.	52	51	.	67	.	.	.	71	76	53
O=C1/C(=C\c2cccnc2)CCc2ccccc21	.	.	.	.	74	.	75	63	.	.	84
CCOC(=O)c1cnc(-c2ccccc2)nc1N	.	.	51	.	69	.	53	54	81	70	52
c1ccc(Nc2nnc(-c3cccc4ccccc34)o2)cc1	.	.	65	.	.	.	.	.	53	.	.
S=C(NCc1ccco1)Nc1ccc(Cl)c(Cl)c1	.	.	.	.	.	.	/	/	/	/	/
Oc1c(Br)cc(C=Nc2ccc3nc(-c4ccccc4)[nH]c3c2)c(O)c1Br	.	.	.	/	.	/	/	/	/	/	/
COc1ccc(-c2ncn(CCC#N)c2[N+](=O)[O-])cc1	.	.	.	.	.	.	/	/	/	/	/
O=C(CCN1C(=O)/C(=C/c2cccs2)SC1=S)N1CCCCC1	.	.	.	.	.	.	/	/	/	/	/
